PAFAH1B3 FP inh: PAFAH1B3 enzyme inhibitors, primary screen, biochemical, fluorescence polarization, human. Platelet-activating factor acetylhydrolase IB subunit alpha1 (Homo sapiens), Q15102. recombinant PAFAH1B3, FP-rhodamine probe. inhibition, % at 3.39 µM. actives 0.28% (n = 340,000). AID 492972, 2010;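 active means inhibition above the screen-wide average of all tested compounds plus 3 SD, cut at about 25% in these data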;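 further: 0% = enzyme with DMSO only and 100% = wells lacking PAFAH1B3 protein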
Target sequence (Q15102 whole entry, looked up): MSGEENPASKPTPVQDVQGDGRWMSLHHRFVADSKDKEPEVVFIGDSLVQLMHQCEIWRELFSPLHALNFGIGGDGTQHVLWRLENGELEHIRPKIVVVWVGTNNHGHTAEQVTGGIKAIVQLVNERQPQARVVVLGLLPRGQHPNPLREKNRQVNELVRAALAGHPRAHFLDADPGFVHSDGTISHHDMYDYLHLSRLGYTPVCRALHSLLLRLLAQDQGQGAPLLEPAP
PP1 inh: PP1-alpha phosphatase inhibitors, primary screen, counter-screen for PP5 inhibitor project, biochemical, fluorescence, OMFP substrate, single point; purified PP1alpha; Serine/threonine-protein phosphatase PP1-alpha catalytic subunit (Homo sapiens), P62136; actives 0.9% (n = 320,000); inhibition, % at 6.7 µM;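 active means inhibition above the mean inhibition of all tested compounds plus 3 SD, computed separately for each screening campaign, cut at about 15% in these data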
Target sequence (P62136 whole entry, looked up): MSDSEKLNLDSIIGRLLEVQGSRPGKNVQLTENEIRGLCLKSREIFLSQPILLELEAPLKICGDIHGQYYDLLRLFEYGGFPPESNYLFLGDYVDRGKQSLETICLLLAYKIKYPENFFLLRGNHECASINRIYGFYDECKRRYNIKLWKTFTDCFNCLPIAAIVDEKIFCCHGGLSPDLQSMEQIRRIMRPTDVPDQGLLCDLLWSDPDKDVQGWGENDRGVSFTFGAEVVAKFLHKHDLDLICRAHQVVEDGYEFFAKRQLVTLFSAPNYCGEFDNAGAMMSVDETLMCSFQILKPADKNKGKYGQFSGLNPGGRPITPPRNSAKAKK
PAFAH1B2 FP inh: PAFAH1B2 enzyme inhibitors, primary screen, biochemical, fluorescence polarization, human; Platelet-activating factor acetylhydrolase IB subunit alpha2 (Homo sapiens), P68402; recombinant PAFAH1B2, FP-rhodamine activity probe; inhibition, % at 3.39 µM; actives 1.2% (n = 340,000);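 active means inhibition above the mean of all tested compounds plus 3 SD, cut at about 24% in these data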;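 further: 0% = enzyme with DMSO and 100% = wells lacking PAFAH1B2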
pPAFAH inh: pPAFAH enzyme inhibitors, primary screen, biochemical, fluorescence polarization, human; inhibition, % at 3.39 µM; recombinant pPAFAH, FP-rhodamine probe fluorescence polarization; Platelet-activating factor acetylhydrolase (Homo sapiens), Q13093; actives 1.5% (n = 330,000);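 active means inhibition above the mean inhibition across the screen plus 3 SD, cut at about 25% in these data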;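 further: inhibitors block binding of the rhodamine activity-based probe so polarization drops; 0% = enzyme with DMSO and 100% = wells lacking pPAFAH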
PP5 primary: PP5 phosphatase inhibitors, primary screen, biochemical, fluorescence; inhibition, % at 6.7 µM; actives 0.18% (n = 320,000); AID 1987, 2009; purified PP5c, OMFP substrate fluorescence; Serine/threonine-protein phosphatase 5 (Homo sapiens), P53041;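 active means inhibition above the campaign's mean inhibition across all tested compounds plus 3 SD, cut at about 9.5% in these data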;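 further: 0% = DMSO only and 100% = 100 µM cantharidin control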
PAFAH2 inh: PAFAH2 enzyme inhibitors, primary screen, biochemical, fluorescence polarization, human; Platelet-activating factor acetylhydrolase 2, cytoplasmic (Homo sapiens), Q99487; inhibition, % at 3.39 µM; recombinant PAFAH2, FP-rhodamine activity probe; actives 0.99% (n = 340,000);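 active means inhibition above the mean over all tested compounds plus 3 SD, cut at about 30% in these data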;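 further: inhibitors block probe labeling of enzyme so polarization drops; 0% = enzyme with DMSO and 100% = wells lacking PAFAH2 protein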
pPAFAH confirm: pPAFAH (PLA2G7) enzyme inhibitors, confirmation, biochemical, fluorescence polarization, human | inhibition, % at 3.39 µM | shares compounds with pPAFAH inh | actives 72% (n = 2,300) | recombinant pPAFAH, FP-Rh probe fluorescence polarization;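 active means mean inhibition of the triplicate above the hit cutoff set for the earlier primary screen, cut at about 25% in these data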;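 further: 0% = enzyme with DMSO and 100% = wells lacking pPAFAH enzyme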
* = called active by the depositor; · = not tested or not shown. The list is not random: actives were taken first. Their share in the collection is about 3.4%.

SMILES	PAFAH1B3 FP inh	PP1 inh	PAFAH1B2 FP inh	pPAFAH inh	PP5 primary	PAFAH2 inh	pPAFAH confirm
Clc1ccc2c(N/N=C/c3ccccc3Br)ccnc2c1	2.1	11.5	-4.8	-1.2	3.3	-6.0	·
O=C1C2C3CCC(O3)C2C(=O)N1c1nccs1 (stereo not drawn)	6.2	·	7.8	·	·	11.4	·
COc1cccc(CNC(=O)CCC2CCCN(Cc3cc(Cl)ccc3O)C2)c1 (stereo not drawn)	-4.6	4.0	3.7	92.2*	1.9	1.2	68.3*
Cc1ccc(/C(O)=C2/C(=O)C(=O)N(CC(=O)O)C2c2ccc([N+](=O)[O-])cc2)cc1 (stereo not drawn)	6.3	1.9	6.6	36.6*	6.7	1.4	4.5
COCCNC(=O)C(=O)Nc1cc2c3c(c1)CC(=O)N3CCC2	5.8	-1.1	1.7	7.3	2.0	2.5	·
CC1CCN(S(=O)(=O)c2ccc(C(=O)N(C)C3CCS(=O)(=O)C3)cc2)CC1 (stereo not drawn)	7.3	-4.5	12.7	-6.9	-2.0	-2.4	·
COc1ccc2noc3c2c1C(=O)c1ccccc1-3	24.6	-69.1	19.9	38.1*	-64.6	38.0*	25.0*
N#C/C(=N\Nc1cccc(C(F)(F)F)c1)C(=O)c1csc(-c2cccnc2)n1	10.1	7.9	5.6	44.8*	4.8	16.1	63.2*
C#CCOCCOCCOCCNc1nc(N2CCN(C(=O)[C@H]([C@@H](C)CC)n3cc([C@@H](N)Cc4ccc(O)cc4)nn3)CC2)nc(N2CCN(C(=O)[C@H](Cc3cc4ccccc4[nH]3)n3cc([C@@H](N)C(C)CC)nn3)CC2)n1 (stereo partly drawn)	·	11.1	·	1.7	3.0	·	·
C/C(=N\NC(=O)c1cc(O)cc(O)c1)c1ccc(NC(=O)Cc2ccccc2)cc1	34.5*	10.7	18.9	45.1*	3.9	26.6	15.1
COc1ccc(CCOC(=O)c2ccc(NC(=O)CC#N)cc2)cc1	-9.7	-1.6	-3.2	53.2*	1.7	-3.6	1.9
COC(=O)c1ccc(=O)c2nc3/c(=C/O)c(O)cc(=O)c3[nH]c12	65.6*	48.7*	60.3*	91.5*	2.2	81.2*	91.3*
Clc1ccc(CNc2ccc(CNc3ncn[nH]3)cc2)c(Cl)c1	6.1	-1.8	7.7	37.0*	0.6	1.3	20.1
Cc1ccc(NC(=O)NNS(=O)(=O)c2ccc(Br)cc2)cc1	-3.3	1.7	8.0	-1.3	2.1	2.8	·
Fc1ccc(-[n+]2nc(Nc3ccccc3)sc2-c2c(Cl)cccc2Cl)cc1	5.3	13.1	1.0	50.6*	-5.2	9.0	21.5
COc1ccc2[nH]c(O)c(N=NC(=O)c3ccc(NS(=O)(=O)c4cccs4)cc3)c2c1	31.6*	16.7*	20.9	44.0*	0.5	23.3	39.3*
Nc1c(C(=O)NC2CCCC2)c2nc3ccccc3nc2n1/N=C/c1ccco1	9.6	-3.2	0.1	6.0	-0.2	0.6	·
Cc1cc(NS(=O)(=O)c2ccc(Nc3nc(-c4sc(N)nc4C)cs3)cc2)no1	55.0*	8.9	36.4*	45.7*	1.9	79.0*	42.2*
Cc1c(C(=O)OCCOc2ccccc2)[nH]c2c1C(=O)CCC2	-5.6	-0.1	-1.0	3.6	0.2	-0.1	·
CCOc1ccc(C2OC34CCCCC3C(C#N)(C#N)C2(C#N)C(=N)O4)cc1OC (stereo not drawn)	43.4*	2.0	36.8*	41.9*	1.9	45.9*	1.4
O=C(CCCn1nnnc1CN1CCOCC1)N1CCC(c2ccccc2F)C1 (stereo not drawn)	4.7	·	0.7	·	·	-0.7	·
COc1ccc(-n2c(Cc3cccn3C)nnc2SCC(=O)Nc2ccc3c(c2)OCCO3)cc1	2.4	-1.9	0.9	8.8	1.5	3.6	·
COc1cccc2c1C(=O)c1c(O)c3c(c(O)c1C2=O)C[C@@](O)(C(=O)CO)C[C@@H]3O[C@H]1C[C@H](N)[C@@H](O)[C@H](C)O1	42.9*	-2.1	51.4*	60.5*	-0.4	55.0*	44.6*
COCCN(C(=O)COC(=O)Cc1coc2cc(C)ccc12)c1c(N)n(Cc2ccccc2)c(=O)[nH]c1=O	-3.3	3.1	2.9	7.8	0.7	10.9	·
O=C(COc1ccc([N+](=O)[O-])cc1Cl)N1CCOCC1	8.5	0.8	-5.0	4.2	0.3	-1.7	·
SMILES	PAFAH1B3 FP inh	PP1 inh	PAFAH1B2 FP inh	pPAFAH inh	PP5 primary	PAFAH2 inh	pPAFAH confirm
CC1=C([N+](=O)[O-])C(c2cccc(Br)c2)C2=C(N1)c1ccccc1C2=O (stereo not drawn)	3.4	6.3	6.5	37.8*	3.9	5.0	25.9*
O=C1c2cc(Br)ccc2N(Cc2ccc(Br)cc2)S(=O)(=O)C1c1cc(Cl)c(Cl)cc1[N+](=O)[O-] (stereo not drawn)	19.9	·	44.2*	45.2*	·	53.8*	55.1*
Oc1c(Cl)cc(Cl)cc1/C=C/c1ccc2cccc(O)c2n1	11.1	8.7	1.3	51.0*	4.2	14.2	48.7*
COc1ccc(-n2c(C)cc(/C=C3\SC(=O)NC3=O)c2C)cc1	1.2	9.8	-0.3	40.2*	0.4	0.9	23.1
O=C(COC(=O)c1cccc(Cl)c1)NCc1ccccc1	5.4	·	1.9	13.6	·	19.6	·
NC(=O)CC(NC(=O)c1ccc(Br)cc1)c1ccc(NCc2ccc(F)c(F)c2)c([N+](=O)[O-])c1 (stereo not drawn)	4.6	12.3	-2.7	7.5	1.4	-9.5	·
C/C(=N\NC(=O)c1cc2ccccc2cc1O)c1ccc2c(c1)OCO2	-1.8	6.0	7.2	54.7*	1.3	8.9	6.2
NC(=O)c1ccc(-n2nnnc2SCC(=O)c2ccc(O)c(O)c2)cc1	15.6	1.1	4.6	36.8*	3.8	14.1	66.8*
O=C(COC(=O)c1ccc(Cl)c(Cl)c1)Nc1cccnc1Cl	9.5	0.0	4.2	8.2	0.2	3.4	·
O=[N+]([O-])C1=C(Nc2cccc3ccccc23)CS(=O)(=O)C1	7.3	2.9	10.0	38.8*	-0.2	3.1	4.5
CCOC(=O)NC1(Nc2ccc(C)cc2)Oc2ccccc2O1	11.1	-4.2	6.8	45.6*	-2.0	3.6	4.8
COc1ccc(/C=N/NC(=O)c2cc(C)oc2C)cc1OC	4.1	-4.0	4.2	4.2	0.7	-2.9	·
Cc1c(NC(=O)CN2CCN(c3ccc(O)cc3)CC2)c(=O)n(-c2ccccc2)n1C	1.9	-5.8	3.4	10.6	-1.1	0.6	·
OC1(c2ccc(Cl)cc2)CCN(Cc2cn[nH]c2-c2ccc(F)cc2)CC1	-0.8	1.2	3.5	58.0*	-0.5	10.2	0.2
O=C(COc1ccc2ccc(=O)oc2c1)Nc1ccc(CN2CCOCC2)cc1	8.4	-5.2	5.6	3.6	-1.1	-6.3	·
